The values that follow come from PubChem BioAssay (NCATS).

The target of assay [1] is Cellular tumor antigen p53 (Homo sapiens) (UniProt P04637). In words: Primary qHTS for small molecule compounds that upregulate eGFP-tagged delta133p53alpha (in N-terminal) cells. (AID 2060322). Further: nearly all actives have a fitted effect of over 75% in size. Further: potency means the concentration at half of the fitted maximal effect.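 On activation: series mostly up to about 56 µM; 0% = DMSO vehicle and 100% = reference activator.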 The conditions noted are these: NCI-H358 eGFP-delta133p53alpha fluorescence, 24 h; activation: active compounds read high. The procedure, abridged: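 NCI-H358 cells pre-induced 24 h with 10 ng/ml doxycycline to express N-terminal eGFP-delta133p53alpha, then dosed 24 h at 37C without doxycycline; fixed, Hoechst-stained, GFP intensity by laser scanning cytometry, normalized to DMSO (0%) and 57.5 uM 5-azacytidine (100%).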
For orientation: Quantitative high-throughput screening tests each substance at several concentrations.

For assay [2], the target named is Aldehyde dehydrogenase, mitochondrial (Homo sapiens) (UniProt P05091). In words: qHTS for Inhibitors of the Aldehyde Dehydrogenase Family (ALDH2) Primary screen (AID 2061308).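 Further: plate controls were vehicle for no effect and reference inhibitor for full effect; nearly all actives have a fitted effect of over 55% in size.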
Assay [3] concerns the target Retinaldehyde dehydrogenase 3 (Homo sapiens) (UniProt P47895). In words: qHTS for Inhibitors of the Aldehyde Dehydrogenase Family (ALDH1A3) Primary screen (AID 2061315).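 Further: plate controls were DMSO vehicle for no effect and reference inhibitor for full effect.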

Molecules are shown by their SMILES. Inconclusive results are not listed. Unmarked numbers belong to inactive results. Calls of active or inactive are those of the source. The call rests on the fitted dose curve; in most records, active means well fitted curve in the direction sought with a large enough effect; inconclusive means small, poorly fitted or top-dose-only effect, or another doubt; inactive means no such curve, though single readings can be large; an effect the other way counts as inactive or inconclusive.

Chain of Cellular tumor antigen p53 (Homo sapiens) (P04637 whole entry, looked up): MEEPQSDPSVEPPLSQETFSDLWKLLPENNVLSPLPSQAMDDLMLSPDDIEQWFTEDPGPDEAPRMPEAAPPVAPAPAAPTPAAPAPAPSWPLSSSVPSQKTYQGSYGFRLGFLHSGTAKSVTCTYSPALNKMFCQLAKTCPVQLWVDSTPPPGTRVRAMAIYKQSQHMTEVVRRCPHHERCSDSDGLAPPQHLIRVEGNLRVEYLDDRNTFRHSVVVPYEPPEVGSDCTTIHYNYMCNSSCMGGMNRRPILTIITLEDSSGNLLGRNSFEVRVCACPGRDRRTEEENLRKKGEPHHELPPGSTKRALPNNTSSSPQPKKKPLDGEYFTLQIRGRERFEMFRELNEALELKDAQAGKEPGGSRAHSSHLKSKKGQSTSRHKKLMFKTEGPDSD

Take `C=CC(C)(CC/C=C(\C)CC/C=C(\C)CC(O)/C=C(\C)C(=O)O)O[C@@H]1O[C@H](CO)[C@@H](O)[C@H](O)[C@H]1O[C@@H]1O[C@H](CO)[C@@H](O)[C@H](O)[C@H]1O` (stereo partly specified): in assay [1], the activation was -12.2%. The Potency result in assay [2] and in assay [3] was “inactive” throughout.

As to `C[N+]1(C)[C@@H]2CC[C@H]1CC(OC(=O)C(O)c1ccccc1)C2` (stereo partly specified), the activation in assay [1] is 13.7%. For the same compound, the Potency result in assay [2] and in assay [3] was “inactive” throughout.

As to `CC(C)=CCCC1(C)/C=C/C(OC(=O)C=C(C)C)C(C)(O)/C=C/C(=O)/C(CO)=C\C1` (stereo unspecified), in assay [1], the Potency is 10.4 µM (active). The Potency result in assay [2] and in assay [3] was “inactive” each time.

For the compound `Cc1ccccc1CN1C2=NCCN2C(=O)C2=C1CCN(Cc1ccccc1)C2`, in assay [1], the activation was 29%. The Potency entry in assay [2] and in assay [3] was “inactive” throughout.

As for `C[C@H](O)[C@H](O)/C=C/c1cccc(O)c1CO`, the activation in assay [1] was -15.3%. In addition, the Potency result in assay [2] and in assay [3] was “inactive” in each case.

On to `CC1CCC2(C=O)C(CO)=CCCC2C1(C)CC(=O)O` (stereo unspecified), for which the activation in assay [1] was -0.763%. For the same compound, the Potency result in assay [2] and in assay [3] was “inactive” in each case.

Take `COC(=O)/C=C/c1ccc(O[C@@H]2O[C@H](CO)[C@@H](O)[C@H](O)[C@H]2O)cc1`: the activation in assay [1] is -8.04%. The Potency result in assay [2] and in assay [3] was “inactive” in each case.

As to `C=C1CCC2C(C)(C(=O)O)CCCC2(C)C1CC/C(=C\CO)CO` (stereo unspecified), the activation in assay [1] was 3.57%. In addition, the Potency entry in assay [2] and in assay [3] was “inactive” each time.

Regarding `COc1ccc(C2OCC3C(c4cc(OC)c5c(c4)OCO5)OCC23)cc1OC` (stereo unspecified), the activation in assay [1] was -8.4%. The Potency entry in assay [2] and in assay [3] was “inactive” in each case.

As for `C=C1CC(=O)C2OC2(C)CC2OC(=O)C(=C)C2C(O)C1OC(=O)/C(C)=C\C` (stereo unspecified), in assay [1], the Potency is 16.6 µM (active). The Potency result in assay [2] and in assay [3] was “inactive” each time.

`N#Cc1ccc(Nc2nc(-c3ccc(O)cc3O)cs2)cc1C(F)(F)F`: in assay [1], the Potency is 26.9 µM (active). Also, the Potency result in assay [2] and in assay [3] was “inactive” throughout.

In the case of `O=S(=O)(N[C@H]1CCCC[C@@H]1N1CCOCC1)c1ccc(Cl)cc1`, the activation in assay [1] is -16.3%. Besides, the Potency entry in assay [2] and in assay [3] was “inactive” each time.

Consider `C/C=C(\C)C(=O)O[C@@H](C)[C@H]1CC[C@]2(O)C3CCC4C[C@@H](OC5CC(OC)C(OC6CC(OC)C(OC7CC(OC)C(OC8OC(C)C(OC9OC(CO)C(O)C(O)C9O)C(OC)C8O)C(C)O7)C(C)O6)C(C)O5)CC[C@]4(C)C3[C@H](O)[C@@H](O)[C@]12C` (stereo partly specified), for which the activation in assay [1] is 8.04%. The activity change, negative = inhibition in assay [2] was 4.67% [at 11.2 µM]; in assay [3] it was -5.31% [at 11.2 µM].

Regarding `CC1=CC2/C=C(\C)CCC3OC(C)(C)OC3CCC(=O)C23C(=O)NC(CC(C)C)C3C1C` (stereo unspecified), the activation in assay [1] is -10.7%. In addition, the Potency entry in assay [2] and in assay [3] was “inactive” in each case.

With `C=C1CC[C@H]2[C@@](C)(CCC[C@@]2(C)C(=O)O)[C@@H]1CCC(C)CCO` (stereo partly specified), in assay [1], the activation is 9.16%. The Potency result in assay [2] and in assay [3] was “inactive” throughout.

For the compound `C=C1C(=O)O[C@@H]2/C=C(\CO)CC/C=C(/C=O)C[C@H](O)[C@@H]12`, in assay [1], the Potency was 26.9 µM (active). Further, the Potency entry in assay [2] and in assay [3] was “inactive” in each case.

Regarding `CC(=O)O[C@@H]1[C@@H](O)[C@H](O[C@@H]2[C@@H](O)[C@@H](O)[C@H](O[C@H]3[C@H](O[C@H]4[C@H](O[C@H]5CC[C@@]6(C)C(CC[C@]7(C)C6CC=C6[C@@H]8CC(C)(C)CC[C@]8(C(=O)O)CC[C@]67C)[C@]5(C)CO)O[C@H](CO)[C@@H](O)[C@@H]4O)OC[C@@H](O)[C@@H]3O)O[C@H]2C)OC[C@H]1O` (stereo partly specified), the activation in assay [1] was -3.05%. Besides, the Potency entry in assay [2] and in assay [3] was “inactive” throughout.

Turning to `CC1=CC(=O)CC(C)(CO[C@@H]2O[C@H](CO)[C@@H](O)[C@H](O)[C@H]2O)C1(O)/C=C/C(C)=C/C(=O)O` (stereo partly specified), the activation in assay [1] is 0.893%. For the same compound, the Potency entry in assay [2] and in assay [3] was “inactive” each time.

For `CC1=CC(=O)CC(C)(C)[C@H]1/C=C/C(CO)O[C@@H]1O[C@H](CO)[C@@H](O)[C@H](O)[C@H]1O` (stereo partly specified), in assay [1], the activation was 9.16%. In addition, the Potency entry in assay [2] and in assay [3] was “inactive” throughout.

For `Cn1ccc(NC(=O)c2cc(Oc3ccc(C(=O)N4CCC4)c(F)c3)c3c(c2)OC(C)(C)C3)n1`, in assay [1], the activation was -12.3%. Besides, the Potency entry in assay [2] and in assay [3] was “inactive” in each case.

On to `C[C@@H]1O[C@@H](O[C@H]2[C@H](O[C@H]3[C@H](O[C@H]4CC[C@@]5(C)C(CC[C@]6(C)C5CC=C5[C@@H]7CC(C)(C)C[C@@H](O)[C@]7(C)CC[C@]56C)[C@@]4(C)CO)O[C@H](C(=O)O)[C@@H](O)[C@@H]3O)O[C@H](CO)[C@H](O)[C@@H]2O)[C@H](O)[C@H](O)[C@H]1O` (stereo partly specified), for which, in assay [1], the activation is -9.92%. Further, the Potency entry in assay [2] and in assay [3] was “inactive” throughout.

With `O=C(O)[C@H]1Cc2ccccc2CN1`, the activation in assay [1] is 6.21%. Moreover, the values for the activity change, negative = inhibition in assay [2] and in assay [3] were 6.47% [at 5.59 µM] and -14.2% [at 5.59 µM], respectively.
